Each structure is given as a SMILES string. Active and inactive are the calls of the source. Rule for the calls: active = hit-call score of the fitted dose curve at least 0.9, where 1 is the maximum; inactive = score below 0.9.

This assay is described as follows: ATG_TCF_b_cat_CIS: Attagene CIS-FACTORIAL HepG2 Assay for human T-Cell-Factor with beta-catenin (TCF/b-cat) (AID 2282965). Conditions: HepG2 TCF/beta-catenin cis-reporter transcription, actives raise or lower the signal. In outline:
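In this cis-format system, transfected HepG2 cells report endogenous transcription factor activity. Readout after 24 h exposure is reporter transcript abundance from RT-PCR and capillary electrophoresis, analysed for gain or loss of signal versus DMSO.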
Take `Cc1c(C(=O)c2c[nH]n(C)c2=O)ccc(S(C)(=O)=O)c1C1=NOCC1`: the outcome was inactive.

Take `CC(=O)OC(C)c1ccccc1` (stereo not drawn): the call was inactive.

Regarding `O=S(=O)(O)c1ccc(Nc2nc(Nc3ccc(C=Cc4ccc(Nc5nc(Nc6ccc(S(=O)(=O)O)cc6)nc(N(CCO)CCO)n5)cc4S(=O)(=O)O)c(S(=O)(=O)O)c3)nc(N(CCO)CCO)n2)cc1`, the call was inactive.

For `Clc1cccnc1`, the result was inactive.

As to `Nc1cccc(N)n1`, the molecule was called inactive.

As to `CC(C)=NNC(N)=S`, the outcome was inactive.

As to `C/C=C/C=C/CCCCCCCO`, the call was inactive.

Consider `[Cl][Sc]([Cl])[Cl]`, for which the molecule was called inactive.

As for `NC(=O)Nc1ccccc1`, the outcome was inactive.

On to `CC12CCC(CC1)C(C)(C)O2`, for which the result was inactive.

Turning to `CC1(C)CC(O)CC(C)(C)N1[O]`, the result was inactive.

As for `Cc1cc(=O)[nH]c(=O)[nH]1`, the result was inactive.

For the molecule `CC(C)(CO)C(O)C(=O)NCCCO` (stereo not drawn), the call was inactive.

On to `CC1(C)[C@@H]2CC[C@@]1(C)C(=O)C2`, for which the molecule was classed as inactive.

`N#CC1(N)CCCCC1`: the result was inactive.

Turning to `CC(=O)c1ccc(S(=O)(=O)NC(=O)NC2CCCCC2)cc1`, the result was inactive.

In the case of `CC1=CP(=O)(c2ccccc2)CC1` (stereo not drawn), the result was inactive.

For `CCOC(=O)OC(=O)OCC`, the outcome was inactive.

Consider `CCOB(OCC)OCC`, for which the molecule was classed as inactive.

On to `CCCCCC(=O)OCC`, for which the call was inactive.

With `Nc1ncnc2nc[nH]c12`, the result was inactive.

Turning to `O=C(O)c1ccc2c(c1)C(=O)OC2=O`, the molecule was classed as inactive.

As for `Cn1ccnc1`, the result was inactive.

As to `CC(CC(C)C)=NO`, the molecule was called inactive.

On to `COC(=O)c1ccc(C(=O)OC)c(C(=O)OC)c1`, for which the outcome was inactive.

Turning to `C=CC(=O)OCCCCCCOC(=O)C=C`, the call was inactive.

As for `C=CCCCCCCCCC=O`, the molecule was called inactive.

With `CCCCOC(=O)C(C)CC` (stereo not drawn), the result was inactive.

The values are drawn from PubChem BioAssay (EPA / NIEHS).
